# Test results as given in PubChem BioAssay (NCATS).
# Unmarked numbers belong to inactive results. Inconclusive results are not listed. Where a call stands in place of a potency, no number is given. Active and inactive are the calls of the source. Calls follow the shape of the dose curve; as a rule, active = well fitted curve in the direction sought with a large enough effect; inconclusive = small, poorly fitted or top-dose-only effect, or another doubt; inactive = no such curve, though single readings can be large; an effect the other way counts as inactive or inconclusive.
# Tests used:
# [1] = target: Glutathione peroxidase 1 (Homo sapiens) (UniProt P07203); assay: Primary qHTS Assay for Inhibitors of Recombinant Selenoprotein Glutathione Peroxidase 1 (GPX1) (AID 1845191); also: nearly all actives have a fitted effect of over 65% in size; also: potency is read from the fitted curve at half-maximal effect
# Outline: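 Recombinant GPX1 (10 nM final) was preincubated with compound for 30 min at room temperature, then reacted with 1 mM GSH, 0.5 mM CHP, 0.5 mM NADPH and 100 nM glutathione reductase; NADPH fluorescence (340/450 nm) was read at 0 and 15 min.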
# [2] = target: Phospholipid hydroperoxide glutathione peroxidase GPX4 (Homo sapiens) (UniProt P36969); assay: Primary qHTS Assay for Inhibitors of Recombinant Selenoprotein Glutathione Peroxidase 4 (GPX4) (AID 1845192); also: nearly all actives have a fitted effect of over 65% in size; also: potency is read from the fitted curve at half-maximal effect
# Outline: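 GR-coupled readout: 100 nM GR, 1 mM GSH, 0.5 mM NADPH; NADPH fluorescence (ex 340/em 450 nm) read at t=0 and after 15 min RT. GPX4 200 nM, preincubated 30 min with compound; substrate 0.5 mM CHP.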
# [3] = target: Luciferin 4-monooxygenase (Photinus pyralis) (UniProt P08659); assay: Primary firefly luciferase (FLuc) qHTS assay for identification of artifact compounds. (AID 1845220); also: nearly all actives have a fitted effect of over 60% in size
# Outline: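 Reaction readout was CCD-imaged luminescence, taken 5 min after adding 10 nM purified firefly enzyme to compound-treated wells holding 10 uM luciferin and ATP in pH 7.6 buffer.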
# [4] = tested on: Nanoluciferase (engineered Oplophorus gracilirostris luciferase); assay: Primary Nanoluciferase (NLuc) qHTS assay for identification of artifact compounds. (AID 1845222);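 also: NLuc secreted into diluted conditioned medium of S16 cells; series mostly up to about 54 µM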
# Outline: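 Concentration-response data were obtained by luminescence after 5 min with Nano-Glo substrate at 1:100. The enzyme was diluted S16 NLuc-expressing cell medium, preincubated with compound for 15 min at RT. Curves were fitted with a 4-parameter Hill model.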
# [5] = Primary redox qHTS assay for identification of artifact compounds. (AID 1845223)
# Outline: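 Amplex Red (25 uM) and HRP (250 mU/mL) in HBSS, with compounds for 15 min, then 250 uM DTT for 30 min, room temperature, dark. Fluorescence 525/598 nm read; normalized to DMSO and 10 uM DA3003; Hill fit.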
# Sequence of Phospholipid hydroperoxide glutathione peroxidase GPX4 (Homo sapiens) (P36969 whole entry, looked up): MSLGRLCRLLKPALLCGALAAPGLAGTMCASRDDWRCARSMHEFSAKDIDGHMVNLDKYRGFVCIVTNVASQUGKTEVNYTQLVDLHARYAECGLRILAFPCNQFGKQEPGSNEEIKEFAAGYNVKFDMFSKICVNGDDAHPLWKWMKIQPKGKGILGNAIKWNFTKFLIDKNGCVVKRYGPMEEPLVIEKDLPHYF
# Sequence of Glutathione peroxidase 1 (Homo sapiens) (P07203 whole entry, looked up): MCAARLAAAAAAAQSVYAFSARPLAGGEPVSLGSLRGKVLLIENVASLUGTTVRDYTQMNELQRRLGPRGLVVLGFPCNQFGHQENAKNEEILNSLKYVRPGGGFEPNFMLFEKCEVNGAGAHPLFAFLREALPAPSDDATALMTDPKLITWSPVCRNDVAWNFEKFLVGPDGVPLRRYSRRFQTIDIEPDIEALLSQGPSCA
Compound,Potency [1],Potency [2],Potency [3],Potency [4],Potency [5]
CN1CCc2cc3c(cc2C(=O)Cc2cc4c(cc2C1)OCO4)OCO3,inactive,inactive,inactive,inactive,inactive
O=C(O)CCc1nccc2c1[nH]c1ccccc12,25.5 µM (active),22.7 µM (active),inactive,inactive,inactive
CCN(CC)C(=O)C(c1ccccc1)N1CCN(c2ccc(NC(=O)c3ccccc3-c3cccnc3)cc2F)CC1 (stereo not given),inactive,inactive,inactive,inactive,inactive
C=CS(=O)(=O)NC1CCN(C(=O)CNc2cc(I)c(Cl)cc2OC)CC1,inactive,inactive,inactive,inactive,inactive
O=C(NCCN1CCN(c2cccc3ccc(O)cc23)CC1)c1ccc(F)cc1,inactive,inactive,inactive,inactive,inactive
Cc1[nH]c2ccccc2c1CCNCc1ccc(/C=C/C(=O)NO)cc1,inactive,inactive,inactive,inactive,inactive
CCOc1ccc(CCNC(=O)c2cc3sc(Cl)cc3n2C)cc1OCC,inactive,inactive,inactive,inactive,inactive
COc1ccc(N2CCN(C(=O)c3cc4c(s3)-c3ccccc3S(=O)(=O)C4)CC2)cc1,inactive,inactive,inactive,inactive,inactive
CC(C)(O)/C=C/C(=O)[C@](C)(O)[C@H]1[C@H](O)C[C@@]2(C)[C@@H]3CC=C4[C@@H](C[C@H](O[C@@H]5O[C@H](CO)[C@@H](O)[C@H](O)[C@H]5O)C(=O)C4(C)C)[C@]3(C)C(=O)C[C@]12C,inactive,inactive,inactive,inactive,inactive
C=C1/C(=C/C=C2\CCC[C@]3(C)[C@@H]([C@H](C)/C=C/[C@@H](C)C(C)C)CC[C@@H]23)C[C@@H](O)C[C@@H]1O,inactive,inactive,inactive,inactive,inactive
CC(C)(C)OC(=O)c1ncn2c1C(C)(C)Nc1ccccc1-2,inactive,inactive,inactive,inactive,inactive
C=C1CC2OC(=O)C(=C)C2C(O)/C=C(\C)CCC1O (stereo not given),inactive,inactive,inactive,inactive,inactive
Cc1cn2c(n1)Cc1ccc(Cl)cc1C(c1ccc(N)cc1)=N2,inactive,inactive,inactive,inactive,inactive
C[C@H]1CO[C@@H]2Cn3cc(C(=O)NCc4ccc(F)cc4F)c(=O)c(O)c3C(=O)N12,inactive,inactive,inactive,inactive,inactive
C=C1CCC2[C@](C)(CCC[C@@]2(C)C=O)[C@H]1CC/C(C)=C/CO (stereo not given in full),inactive,inactive,inactive,inactive,inactive
Cn1cc(C2=C(c3coc4ccccc34)C(=O)NC2=O)c2cc(Br)ccc21,inactive,inactive,inactive,inactive,inactive
COc1cccc(NCCC2(c3ccccc3)CC(C)(C)OC(C)(C)C2)c1,inactive,inactive,inactive,inactive,inactive
C=C1C(=O)OC2C=C(C)CC/C=C(\CO)CC(O)C12 (stereo not given),inactive,inactive,inactive,inactive,inactive
CCOc1ccc(-n2c(C(C)N(Cc3cccnc3)C(=O)Cc3ccc(F)c(C(F)(F)F)c3)nc3ncccc3c2=O)cc1 (stereo not given),inactive,inactive,inactive,inactive,inactive
COCc1c(Cl)ccc2c1CC[C@H]2c1ncc[nH]1,inactive,inactive,inactive,inactive,inactive
CCOc1cn(-c2ccc(F)cc2C)nc1C(=O)Nc1ccc(Oc2ccnc3cc(OC)c(OC)cc23)c(F)c1,inactive,inactive,inactive,inactive,inactive
OC1C=C2C3CN(Cc4cc5c(cc43)OCO5)C2CC1O (stereo not given),inactive,inactive,inactive,inactive,inactive
COC(=O)C[C@H]1[C@]2(C)C3=C(C)[C@H](c4ccoc4)C[C@H]3O[C@@H]2[C@H](O)C2[C@](C)(C(=O)OC)C=CC(=O)[C@@]21C (stereo not given in full),inactive,inactive,inactive,inactive,inactive
COC(C)(C)CCn1nc(Nc2c(C)cccc2C)c2cnc(Nc3ccc(OCCN4CCCC4)c(F)c3)nc21,inactive,inactive,inactive,inactive,inactive
CN(C)CCN(Cc1ccccc1)C(=O)c1cc(-c2ccc(F)cc2)n2nc(C(C)(C)C)cc2n1,inactive,inactive,inactive,inactive,inactive
CO[C@H]1C[C@@H]2CC[C@@H](C)[C@@](O)(O2)C(=O)C(=O)N2CCCC[C@H]2C(=O)O[C@H]([C@@H](C)C[C@@H]2CC[C@@H](O)[C@H](OC)C2)CC(=O)[C@H](C)/C=C(\C)[C@@H](O)[C@@H](OC)C(=O)[C@H](C)C[C@H](C)/C=C/C=C/C=C/1C,inactive,inactive,inactive,inactive,inactive
O=c1nc(-c2ccccn2)sc2ccccc12,inactive,inactive,inactive,inactive,inactive
